The source of these data is PubChem BioAssay AID463173 (ICCB-Longwood Screening Facility, Harvard Medical School, 2010).

Among all 52,000 compounds or so, about 1,700 (3.3%) were called active. The entries come from a sample that favours actives as a whole. A number with no mark means an inactive call. Cut-off read from the data, not from the text of the source: active = survival mostly below about 52% (no sharp cut-off); inactive = mostly above about 56%.

The assay relates to Wild type. The assay is described as follows: growth inhibition of S. aureus wild type versus tarO mutant, primary screen, teichoic acid synthesis inhibitors, RN4220, OD600 (AID 463173). As to conditions: S. aureus RN4220 wild type/DeltatarO growth, OD600, 18 h, hits give low values, screened at 18.75 µg/mL (by protocol).
For the compound `Cc1ccc(/C=C(\C#N)c2nc(-c3ccc(-c4ccccc4)cc3)cs2)cc1`, the survival is 83%.

Turning to `NS(=O)(=O)c1ccc(CCNC(=O)c2ccc3nc(Cc4ccccc4)oc3c2)cc1`, the survival was 81%.

Turning to `Cc1ccc2nc(/C(C#N)=C/c3ccccc3F)[nH]c2c1`, the survival is 46%.

In the case of `CCn1c(NCc2ccc(OC)c(OC)c2)nc2ccccc21`, the survival was 127%.

Take `Cc1ccc(Nc2c(-c3ccc(C)s3)nc3ncccn23)cc1`: the survival was 43%.

For `CCOc1ccc(NC(=O)C(=O)NCCc2sc(-c3ccc(C)cc3)nc2C)cc1`, the survival is 55%.

Regarding `CCN(C(=O)c1cc2c(s1)-c1ccccc1OC2)c1cccc(C(F)(F)F)c1`, the survival was 14% (active).

Take `COc1ccccc1C(=O)NC1(C(F)(F)F)C(=O)NC(C)=C1C#N` (configuration not stated): the survival is 90%.

With `COc1cccc(NC(=O)NCc2ccc3c(c2)CCN3C(=O)c2ccccc2)c1`, the survival was 64%.

Consider `O=c1c2cc3c(nc2ncn1Cc1ccc(Cl)cc1)CCCC3`, for which the survival was 76%.

Take `O=C(Nc1ccc(F)cc1F)c1cc(CN2CCOCC2)on1`: the survival was 69%.

Regarding `Cc1ccc(Cn2c(CCNC(=O)C(C)C)nc3ccccc32)cc1`, the survival is 81%.

For the compound `COc1cccc(/C=N/NC(=O)c2cccc(C)c2)c1O`, the survival is 1% (active).

Take `Cc1cccc(C(=O)Nc2ccccc2OCc2cc(=O)n3c(C)csc3n2)c1`: the survival was 90%.

For `CCOC(=O)Cn1c(=O)n(CC2CCCO2)c2nc(-c3ccc(C)cc3)nc(C(N)=O)c21` (configuration not stated), the survival was 63%.

With `Cc1cc(-c2ccccc2)n2nc(-c3ccccc3)cc2n1`, the survival is -2% (active).

As to `O=C(CSc1ncc2c(n1)-c1ccccc1N(Cc1ccc(F)cc1)S2(=O)=O)NCCc1ccccc1`, the survival was 73%.

On to `COC(=O)c1ccc(Cn2c(SCc3ccccc3F)nc3ccncc32)cc1`, for which the survival is 74%.

Take `CCOc1ccc2nc(NCCCNC(=O)C3CCCO3)c(C#N)cc2c1` (configuration not stated): the survival is 105%.

With `COc1ccc(CC(=O)N2CC(=O)Nc3ccc(Br)cc3C2c2ccc(F)cc2)cc1` (configuration not stated), the survival was 64%.

For `COc1ccc(NC(=O)C2CCC(CNS(=O)(=O)c3cccc4nsnc34)CC2)cc1OC` (configuration not stated), the survival was 87%.

As to `Cc1ccc(Nc2c(-c3ccccn3)nc3ccc(Br)cn23)cc1`, the survival was 60%.

Turning to `O=C(Cn1ccc2cc(S(=O)(=O)N3CCCCCC3)ccc21)NCCc1ccccc1Cl`, the survival was 72%.

`CC(C)(C)OC(=O)N1CCC(c2nnc(SCc3cccc(Cl)c3)o2)CC1`: the survival was 0% (active).

As for `CCn1cc2nc(SCc3cccc(C(F)(F)F)c3)n(Cc3ccc(Cl)cc3)c(=O)c2n1`, the survival was 146%.

`COc1ccc(CC(=O)NCCc2csc(-c3ccc(C(F)(F)F)cc3)n2)cc1`: the survival was -6% (active).

In the case of `COc1ccc(N2CCN(C(=O)CN(c3cccc(C(F)(F)F)c3)S(C)(=O)=O)CC2)cc1`, the survival was 110%.

As to `Cc1ccc2c(=O)c(C(=O)c3ccccc3)cn(CC(=O)Nc3ccccc3C)c2n1`, the survival is 65%.

For the compound `COc1ccc(-c2nc(CSCC(=O)N3CCN(c4ccc(OC)cc4)CC3)c(C)o2)cc1`, the survival was 81%.

`COc1ccccc1CNC(=O)C(=O)NCC(c1ccco1)S(=O)(=O)c1cccs1` (configuration not stated): the survival was 101%.

On to `Cc1ccc(NC(=O)c2c(NC(=O)Cc3ccccc3)sc3c2CCCC3)cc1`, for which the survival is 49%.

For `CC(C)(C)c1ccc(C(=O)Nc2cc(-c3nc4ccccc4o3)ccc2Cl)cc1`, the survival was 2% (active).

For the compound `CCOc1ccc(NC(=O)Cn2nc(Cc3ccncc3)c3ccccc3c2=O)cc1`, the survival was 108%.

Turning to `COc1ccc2c(Sc3ccccc3)c(C(=O)NCc3cccc(OC)c3OC)[nH]c2c1`, the survival was 89%.

Consider `NC(=O)CC(c1ccccc1)c1ccc2c(c1)OCO2` (configuration not stated), for which the survival was 117%.

Regarding `COc1ccc(C2CC(=O)c3cc(-c4nc(-c5ccc(Cl)cc5)c(C)s4)c(=O)[nH]c3C2)cc1` (configuration not stated), the survival is 71%.

Consider `CCC(=O)N1CCc2cc(S(=O)(=O)NCCC(=O)Nc3ccc(CC)cc3)ccc21`, for which the survival is 73%.

Consider `Cc1ccc2nc(-c3ccccc3O)c(Nc3ccccc3C)n2c1`, for which the survival was 79%.

Regarding `Cc1ccc(Cl)cc1N1CCN(C(=O)C2CCCN(Cc3nc(-c4cccc(Cl)c4)oc3C)C2)CC1` (configuration not stated), the survival was 84%.

Turning to `CCN(C(=O)C(NS(=O)(=O)c1cccc2nsnc12)c1ccccc1)c1ccccc1` (configuration not stated), the survival is 117%.

As for `CCOC(=O)c1c(NC(=O)COc2ccc(Cl)cc2Cl)sc2c1CCCCC2`, the survival is 76%.

With `CCSc1nc2sc3c(c2c(=O)n1-c1ccc(C)c(Cl)c1)CCN(C(C)=O)C3`, the survival is 70%.

Regarding `Cc1ccc(Cl)cc1N1CCN(C(=O)c2sc3nc4n(c(=O)c3c2C)CCC4)CC1`, the survival is 75%.

In the case of `Cc1ccc(S(=O)(=O)NCCc2cn3ccsc3n2)cc1`, the survival is 57%.

Turning to `CCCN(CCC)CCCNC(=O)C1CCC(CNS(=O)(=O)c2ccc(NC(C)=O)cc2)CC1` (configuration not stated), the survival was 66%.

With `CCS(=O)(=O)c1ccc(C(=O)N2CCN(c3nc4c(OC)ccc(C)c4s3)CC2)cc1`, the survival is 91%.

With `Cc1ccc(O)c(-c2n[nH]c3c2C(c2ccc(F)cc2)N(Cc2ccco2)C3=O)c1` (configuration not stated), the survival is 2% (active).

As for `CCOc1ccc(NC(=O)C(CC(C)C)N2Cc3ccccc3C2=O)cc1` (configuration not stated), the survival was 134%.

`COc1ccc(Br)cc1C1Sc2ccccc2NC2=C1C(=O)c1ccccc12` (configuration not stated): the survival is 41%.

Turning to `CCOC(=O)C1CCCN(c2c(C(=O)c3ccc(OCC)cc3)cnc3ccccc23)C1` (configuration not stated), the survival was 0% (active).

As to `Cc1nc2nc(SCC(=O)NCc3ccccc3)nn2c(C)c1Cc1ccccc1`, the survival was 0% (active).

For the compound `CCOC(=O)c1noc2ncn(CC(=O)Nc3ccc(C)c(F)c3)c(=O)c12`, the survival was 72%.

Regarding `COC(=O)Cn1c(SCCOc2ccccc2OC)nc2ccccc21`, the survival is 91%.

As for `CCOC(=O)c1cnc2ccc(Cl)cc2c1Nc1ccc(N2CCOCC2)cc1`, the survival was 0% (active).

On to `O=C(Nc1ccccc1)NC1(C(=O)Nc2ccc(-n3cnnn3)cc2)CCCCC1`, for which the survival is 123%.

Turning to `O=C(Nc1ccccc1C(=O)OCc1cc(=O)n2ccsc2n1)c1ccccc1Cl`, the survival was 75%.

In the case of `Cn1cc(S(=O)(=O)c2ccccc2)c(=O)c2cc(F)c(N3CCN(c4ccccc4)CC3)cc21`, the survival is 135%.

`CCCOC(=O)c1ccc(Cn2nnc3sc4c(c3c2=O)CCC(C)C4)cc1` (configuration not stated): the survival is 77%.

Turning to `Cc1cccc(Cn2nnc3c(=O)[nH]c(C4CCCN(C(=O)c5ccc(C(C)(C)C)cc5)C4)nc32)c1` (configuration not stated), the survival was 23%.

Turning to `C#CCn1c(COc2ccccc2C)nc2ccccc21`, the survival is 115%.

For the compound `Cc1cccc(CNC(=O)c2cnc3sc(N4CCOCC4)nn3c2=O)c1`, the survival is 119%.

Regarding `COc1cc2c(cc1OC)C(COc1ccc(F)cc1)N(C(=O)c1ccc(S(=O)(=O)N3CCCC3)cc1)CC2` (configuration not stated), the survival is 88%.

Regarding `COc1ccc(-c2nc(CN3CCC(C(=O)NCCCOC(C)C)CC3)c(C)o2)cc1OC`, the survival is 80%.

With `COc1ccc(-c2cn3nc(SCC(=O)Nc4cc(C)cc(C)c4)ccc3n2)cc1`, the survival is 68%.

In the case of `CCOC(=O)c1cccc(NC(=O)CCn2nc(C)c3c(C)n(-c4ccccc4)nc3c2=O)c1`, the survival was 73%.

Consider `CCc1ccc(NC(=O)c2ccc(F)c(S(=O)(=O)N(C)C3CCCCC3)c2)cc1`, for which the survival was 71%.

In the case of `COc1ccccc1CCNC(=O)C1CCN(c2nc3ccccc3nc2C(F)(F)F)CC1`, the survival is 121%.

Take `Cc1ccc(-n2c(SCC(=O)NCc3ccccc3)nc3n[nH]c(C)c3c2=N)cc1Cl`: the survival was -6% (active).

Turning to `Cc1ccc(C2Nc3ccccc3-n3c(-c4ccccc4)c4c(=O)n(C)c(=O)n(C)c4c32)cc1` (configuration not stated), the survival was -8% (active).

Regarding `NC(=O)/C=C/C(=O)Nc1ccc2c(c1)OCO2`, the survival is 89%.

In the case of `COCCNC(=O)CN1C(=O)CCn2nc(-c3cn(C)c4ccccc34)cc21`, the survival is 64%.

Regarding `CN(C)S(=O)(=O)c1ccc2c(c1)N(CC(=O)Nc1ccc(OC(F)(F)F)cc1)C(=O)CS2`, the survival is 71%.

For the compound `COc1ccc(-c2cc(C(=O)Oc3ccc(C)cc3)c3ccccc3n2)cc1`, the survival is 4% (active).

As to `COc1ccc(NC(=O)C2=C(C)C(=O)OC23CCN(C(C)C)CC3)cc1Cl`, the survival is 77%.

As for `COc1ccc(OC)c(NC(=O)CSC2=Nc3ccccc3C3=NC(CCC(=O)NCc4ccccc4)C(=O)N23)c1` (configuration not stated), the survival is -3% (active).

Take `Cc1cccc(Cn2nnc3c(=O)[nH]c(C4CCN(C(=O)c5ccc(F)cc5)CC4)nc32)c1`: the survival is 29%.

As to `Cc1ccc(-n2nc(C)c3c(C(=O)Nc4ccc(Br)c(C)c4)cc(C)nc32)cc1`, the survival is 78%.

As to `CCc1cccc(NC(=O)c2c(C)oc3nc(C)nc(N4CCCC4)c23)c1`, the survival is 101%.

With `Cc1ccc(NC(=O)CSc2nnc(C)n3c2cc2sccc23)c(C)c1`, the survival was 84%.

With `Cc1cc(C)n(-c2nc3cc(Cl)ccc3nc2N2CCN(c3ccccc3F)CC2)n1`, the survival was 68%.

For the compound `O=C(COc1ccccc1Cl)N(Cc1ccco1)Cc1ccco1`, the survival is 81%.

As for `O=C(COC(=O)c1cccc(NC(=O)c2ccc(Br)cc2)c1)c1ccc(Cl)cc1`, the survival is 93%.

For `Cc1ccc(C(=O)CC2(O)C(=O)N(Cc3ccccc3)c3ccccc32)c(C)c1` (configuration not stated), the survival is 20%.

For the compound `CC(C)CCN(Cc1ccco1)C(=O)c1cc2c(Cl)nc3ccccc3c2s1`, the survival is 77%.

Turning to `Cn1nnnc1SCCNCc1ccc(OCc2ccc(Cl)cc2)cc1`, the survival was 68%.

On to `CCCN(C(=O)c1nn(-c2ccc(OC)c(Cl)c2)c(=O)c2c1c1ccccc1n2C)c1ccccc1F`, for which the survival was 74%.

For `CCOc1ccc2c(c1)c(=O)c(C(=O)c1ccc3c(c1)OCO3)cn2Cc1cccc(F)c1`, the survival was 91%.

As to `CN(C)c1ccc(C(CNS(=O)(=O)c2ccc(F)cc2)N2CCOCC2)cc1` (configuration not stated), the survival was 83%.

Turning to `CCN(CC)CCN(C(=O)c1ccc(C(=O)OC)cc1)c1nc2ccc(Cl)cc2s1`, the survival is -6% (active).

Regarding `CC1CCN(C(=O)c2c(NC(=O)c3ccccc3Cl)sc3c2CCC(C(C)(C)C)C3)CC1` (configuration not stated), the survival is 2% (active).

On to `COc1ccc(N2CCN(c3ncnc4c3nnn4C)CC2)cc1`, for which the survival is -2% (active).

In the case of `O=C(NCCC1=CCCCC1)c1ccc2c(c1)N(Cc1ccc(Cl)cc1)C(=O)c1ccccc1S2(=O)=O`, the survival was 104%.
